# Measured values from PubChem BioAssay (NCATS).
# Records with an inconclusive call do not appear. A call without a number means that no potency is given here. A structure can be active in one record and inactive in another. The source made the active and inactive calls. Calls follow the shape of the dose curve; as a rule, active = well fitted curve in the direction sought with a large enough effect; inconclusive = small, poorly fitted or top-dose-only effect, or another doubt; inactive = no such curve, though single readings can be large; an effect the other way counts as inactive or inconclusive.
# How the values were obtained:
# [1] = biological target: Glutathione peroxidase 1 (Homo sapiens) (UniProt P07203); experiment: Primary qHTS Assay for Inhibitors of Recombinant Selenoprotein Glutathione Peroxidase 1 (GPX1) (AID 1845191); conditions: recombinant GPX1, GR-coupled NADPH fluorescence, 15 min; series mostly up to 48.8 µM; also: nearly all actives have a fitted effect of over 65% in size; also: potency is read from the fitted curve at half-maximal effect
# Procedure, shortened: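 NADPH consumption tracked by fluorescence at 340/450 nm between t=0 and t=15 min, room temperature. Final mix: 10 nM GPX1, 100 nM glutathione reductase, 1 mM GSH, 0.5 mM NADPH, 0.5 mM cumene hydroperoxide, 0.01% BSA; 30 min compound–enzyme preincubation.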
# [2] = biological target: Phospholipid hydroperoxide glutathione peroxidase GPX4 (Homo sapiens) (UniProt P36969); experiment: Primary qHTS Assay for Inhibitors of Recombinant Selenoprotein Glutathione Peroxidase 4 (GPX4) (AID 1845192); conditions: recombinant GPX4, GR-coupled NADPH fluorescence, 15 min; series mostly up to 50 µM; also: nearly all actives have a fitted effect of over 65% in size; also: potency is read from the fitted curve at half-maximal effect
# Procedure, shortened: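 NADPH consumption followed by fluorescence at 340/450 nm, t=0 and after 15 min at room temperature. Reaction started with cumene hydroperoxide (0.5 mM final) after 30 min compound–GPX4 preincubation; final 200 nM GPX4, 100 nM GR, 1 mM GSH, 0.5 mM NADPH.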
# [3] = biological target: Luciferin 4-monooxygenase (Photinus pyralis) (UniProt P08659); experiment: Primary firefly luciferase (FLuc) qHTS assay for identification of artifact compounds. (AID 1845220); conditions: purified firefly luciferase, luminescence, 5 min; series mostly up to 54.1 µM; also: nearly all actives have a fitted effect of over 60% in size; also: potency is read from the fitted curve at half-maximal effect
# Procedure, shortened: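 FLuc 10 nM; luciferin 10 uM; ATP 10 uM; Tris-acetate pH 7.6, Mg-acetate 10 mM; 15 min RT preincubation; 5 min reaction; luminescence.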
# [4] = Primary fluorescence-based thiol-reactive (MSTI) qHTS assay for identification of artifact compounds. (AID 1845221); conditions: MSTI thiol-reactivity probe, 1 h; series mostly up to 53.8 µM;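 also: thiol-reactive compounds lower the probe fluorescence signal; nearly all actives have a fitted effect of over 65% in size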
# Procedure, shortened: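 Probe: MSTI 4 uM, PBS pH 7.4, 2% DMSO. Incubation 1 h, RT, light-protected. Readout fluorescence 525/598 nm.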
# [5] = Primary redox qHTS assay for identification of artifact compounds. (AID 1845223); conditions: Amplex Red/HRP redox cycling with DTT, fluorescence; series mostly up to 53.8 µM
# Procedure, shortened: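 Redox-cycling detection via DTT (250 uM final) oxidation coupled to Amplex Red (25 uM)/HRP (250 mU/mL) in HBSS. 15 min preincubation plus 30 min after DTT, room temperature. Ex/Em 525/598 nm; 4-parameter Hill fit against DMSO and 10 uM DA3003.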
# [6] = tested on: Nanoluciferase (engineered Oplophorus gracilirostris luciferase); experiment: Primary Nanoluciferase (NLuc) qHTS assay for identification of artifact compounds. (AID 1845222); conditions: NLuc-conditioned medium, Nano-Glo luminescence, 5 min; series mostly up to 54.1 µM;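 also: NLuc secreted into diluted conditioned medium of S16 cells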
# Procedure, shortened: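 NLuc from S16 cell medium (1:55) plus test compounds, 15 min, room temperature. Luminescence after Nano-Glo (1:100) addition, 5 min.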
# [7] = Quantitative High-Throughput drug screen in 47 multiple myeloma cell lines against the NCATS MIPE library collection: Delta47_JCRB cell viability assay (AID 1918925; also: nearly all actives have a fitted effect of over 45% in size; also: potency is read from the fitted curve at half-maximal effect); conditions: Delta47 myeloma viability, CellTiter-Glo ATP, 48 h; series mostly up to 45.8 µM
# Procedure, shortened: (§1)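 qHTS of the MIPE 4.0 collection: 500 myeloma cells/well, 48 h drug exposure at 37C in 5% CO2, then CellTiter-Glo for 5 min at room temperature before luminescence reading.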
# [8] = Quantitative High-Throughput drug screen in 47 multiple myeloma cell lines against the NCATS MIPE library collection: AMO1_DSMZ cell viability assay (AID 1918927; also: nearly all actives have a fitted effect of over 30% in size; also: potency is read from the fitted curve at half-maximal effect); conditions: AMO1 myeloma cells viability, CellTiter-Glo ATP luminescence, 48 h; series mostly up to 45.8 µM
# Procedure, shortened: as §1
# [9] = Quantitative High-Throughput drug screen in 47 multiple myeloma cell lines against the NCATS MIPE library collection: EJM_DSMZ cell viability assay (AID 1918926; also: nearly all actives have a fitted effect of over 30% in size; also: potency is read from the fitted curve at half-maximal effect); conditions: EJM myeloma cell viability, CellTiter-Glo ATP, 48 h; series mostly up to 45.8 µM
# Procedure, shortened: as §1
# [10] = Quantitative High-Throughput drug screen in 47 multiple myeloma cell lines against the NCATS MIPE library collection: FR4_PLB cell viability assay (AID 1918924; also: nearly all actives have a fitted effect of over 35% in size; also: potency is read from the fitted curve at half-maximal effect); conditions: FR4_PLB myeloma cells viability, CellTiter-Glo ATP, 48 h; series mostly up to 45.8 µM
# Procedure, shortened: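 Approved and investigational drugs from MIPE 4.0 were added by pin tool to 500 cells per well. After 48 hours at 37C, ATP-based CellTiter-Glo luminescence indicated remaining viability.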
# Chain of Glutathione peroxidase 1 (Homo sapiens) (P07203 whole entry, looked up): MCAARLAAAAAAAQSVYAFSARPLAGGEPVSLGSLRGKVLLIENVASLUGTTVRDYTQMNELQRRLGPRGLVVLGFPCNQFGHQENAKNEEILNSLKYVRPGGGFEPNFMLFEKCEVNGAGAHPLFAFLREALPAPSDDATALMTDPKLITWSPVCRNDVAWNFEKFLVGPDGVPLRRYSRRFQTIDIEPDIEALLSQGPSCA
# Chain of Phospholipid hydroperoxide glutathione peroxidase GPX4 (Homo sapiens) (P36969 whole entry, looked up): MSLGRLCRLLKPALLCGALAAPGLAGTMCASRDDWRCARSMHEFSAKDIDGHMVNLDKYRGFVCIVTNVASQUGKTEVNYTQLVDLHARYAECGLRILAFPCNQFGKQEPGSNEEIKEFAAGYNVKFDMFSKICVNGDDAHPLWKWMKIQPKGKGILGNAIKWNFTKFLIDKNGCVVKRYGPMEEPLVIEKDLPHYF
SMILES,Potency [1],Potency [2],Potency [3],Potency [4],outcome [5],Potency [6],Potency [7],Potency [8],Potency [9],Potency [10]
CC(C)NCC(O)COc1cccc2[nH]ccc12 (stereo not given),inactive,inactive,inactive,inactive,inactive,,,,,
CC(C)n1nc(-c2ccc3oc(N)nc3c2)c2c(N)ncnc21,inactive,inactive,inactive,inactive,inactive,inactive,0.0059 µM (active),,,
NC(=O)c1cccc(-c2cc(Nc3ccc(OC(F)(F)F)cc3)ncn2)c1,inactive,inactive,inactive,inactive,inactive,,18.7 µM (active),18.7 µM (active),,
Cc1ccc(Nc2cc(-c3cccc(N4C(=O)c5ccccc5C4=O)c3)ncn2)cc1NS(C)(=O)=O,inactive,inactive,inactive,inactive,inactive,inactive,14.8 µM (active),18.7 µM (active),26.4 µM (active),
CN1CCN(CCOc2cc(OC3CCOCC3)c3c(Nc4c(Cl)ccc5c4OCO5)ncnc3c2)CC1,inactive,inactive,inactive,inactive,,,23.5 µM (active),18.7 µM (active),,18.7 µM (active)
CC(C)(C)NC(=O)Nc1cccc(Nc2ncc(F)c(NC(C)(C)CO)n2)c1,inactive,inactive,inactive,inactive,inactive,,,14.8 µM (active),inactive,inactive
Clc1ccc(Cn2c(CN3CCCC3)nc3ccccc32)cc1,inactive,inactive,inactive,inactive,inactive,,,,,
O=c1cc(CN2CCOCC2)occ1OCCCCCSc1ccnc2cc(C(F)(F)F)ccc12,inactive,inactive,inactive,inactive,,,6.62 µM (active),18.7 µM (active),,
CS(=O)c1ccc(-c2nc(-c3ccc(F)cc3)c(-c3ccncc3)[nH]2)cc1 (stereo not given),inactive,25.5 µM (active),inactive,inactive,inactive,inactive,13.6 µM (active),30.3 µM (active),10.8 µM (active),
CN[C@@H](C)C(=O)N[C@H]1CN(C(=O)CC(C)C)CC[C@H]2CC[C@@H](C(=O)NC(c3ccccc3)c3ccccc3)N2C1=O,inactive,inactive,inactive,inactive,inactive,,,2.96 µM (active),16.6 µM (active),
O=C(NC1CCOCC1)c1ccc(-c2cc(-c3cn[nH]c3-c3ccccn3)ccn2)cc1,inactive,inactive,inactive,inactive,inactive,,,,inactive,inactive
CNC(=O)c1ccc2cc(C3(O)CCn4cncc43)ccc2c1 (stereo not given),inactive,inactive,inactive,inactive,inactive,inactive,inactive,,inactive,
COc1cc2c(cc1OC)CN(CCc1ccc(NC(=O)c3cc(OC)c(OC)cc3NC(=O)c3cnc4ccccc4c3)cc1)CC2,inactive,inactive,inactive,inactive,inactive,,13.2 µM (active),inactive,inactive,
CC(=O)Nc1ccc([C@H](C)C(=O)Nc2ncc(C(C)C)s2)cc1,inactive,inactive,inactive,inactive,inactive,,1.48 µM (active),0.662 µM (active),0.743 µM (active),
COc1cc2ncnc(-n3nc(-c4ccccn4)nc3N)c2cc1OC,inactive,inactive,inactive,inactive,inactive,,1.48 µM (active),inactive,14.8 µM (active),11.8 µM (active)
COc1ccc(Cc2ccc(NC(N)=O)cc2)cc1-c1cccc(Cl)c1,inactive,inactive,inactive,inactive,inactive,,,,inactive,
CC(C)C(C)C=CC(C)C1CCC2C3=CC=C4CC(O)CCC4(C)C3CCC21C (stereo not given),inactive,inactive,,,,,inactive,inactive,inactive,inactive
COc1cc(NC(=O)c2ccc(-c3ccc(Cl)cc3)o2)cc(OC)c1,inactive,inactive,,,,,2.35 µM (active),7.43 µM (active),inactive,inactive
CCn1cc(C(=O)O)c(=O)c2ccc(C)nc21,inactive,inactive,,,,,inactive,,inactive,inactive
O=C(O)c1ccccc1C(=O)Nc1ccc(-c2ccccc2)cc1,inactive,inactive,23.9 µM (active),,inactive,,,inactive,,inactive
O=C1C(Cl)=C(NCCN2CCOCC2)C(=O)c2ncccc21,9.16 µM (active),inactive,,,,,7.43 µM (active),2.96 µM (active),7.43 µM (active),6.62 µM (active)
O=C(N[C@@H](c1ccccc1)[C@@H]1CCCCN1)c1cccc(C(F)(F)F)c1Cl,inactive,inactive,,,,,14.8 µM (active),,18.7 µM (active),inactive
CN1C[C@H]2c3ccccc3Oc3ccc(Cl)cc3[C@@H]2C1,inactive,inactive,,,,,inactive,,inactive,inactive
Cc1ccc(C(=O)Nc2cccc(C(F)(F)F)c2)cc1Nc1nc(-c2cccnc2)nc2c1cnn2C,inactive,inactive,,,,,5.26 µM (active),,18.7 µM (active),9.35 µM (active)
O=C(Nc1ccccc1Br)N[C@@H]1CCN(c2ccc(C(F)(F)F)cn2)C1,inactive,inactive,,,,,,,,inactive

SMILES,Potency [1],Potency [2],Potency [3],Potency [4],outcome [5],Potency [6],Potency [7],Potency [8],Potency [9],Potency [10]
C[C@]12CCC3c4ccc(O)cc4CCC3C1CCC2=O (stereo not given in full),inactive,inactive,,,,,inactive,0.833 µM (active),inactive,1.87 µM (active)
COc1ccc(-c2coc3cc(O)cc(O)c3c2=O)cc1,inactive,inactive,,,,,inactive,,,inactive
CCOC(=O)C1=C(N)Oc2ccc(Br)cc2C1C(C#N)C(=O)OCC (stereo not given),inactive,inactive,inactive,,inactive,inactive,14.8 µM (active),,20.9 µM (active),20.9 µM (active)
Oc1ccc(C2=Cc3ccc(O)cc3OC2)cc1,inactive,inactive,,,,,0.833 µM (active),2.64 µM (active),2.35 µM (active),1.32 µM (active)
COc1cc(N2CCC(N3CCN(C)CC3)CC2)ccc1Nc1ncc(Cl)c(Nc2ccccc2S(=O)(=O)C(C)C)n1,inactive,inactive,inactive,,,,inactive,,,
CN1[C@@H]2CCC[C@@H]1CC(NC(=O)c1nn(C)c3ccccc13)C2 (stereo not given in full),inactive,inactive,,,,,inactive,inactive,inactive,inactive
O=C(O)c1cc(-c2ccccc2)nc2ccccc12,inactive,inactive,,inactive,inactive,inactive,,,,
CC[C@]1(O)C[C@@H]2CN(CCc3c([nH]c4ccccc34)[C@@](C(=O)OC)(c3cc4c(cc3OC)N(C)[C@H]3[C@@](O)(C(=O)OC)[C@H](OC(C)=O)[C@]5(CC)C=CCN6CC[C@]43[C@@H]65)C2)C1,inactive,inactive,inactive,,,inactive,,,,
Clc1cc(Cl)cc(CNc2ncncc2-c2ccc3c(c2)OCO3)c1,inactive,inactive,,,,,11.8 µM (active),7.43 µM (active),,14.8 µM (active)
CO[C@H]1C(=O)[C@]2(C)[C@@H](OC)C[C@H]3OC[C@@]3(OC(C)=O)[C@H]2[C@H](OC(=O)c2ccccc2)[C@]2(O)C[C@H](OC(=O)[C@H](O)[C@@H](NC(=O)OC(C)(C)C)c3ccccc3)C(C)=C1C2(C)C,inactive,inactive,,,,,inactive,,inactive,inactive
Cc1cccc(Nc2nc(-c3ccncc3)cs2)c1,inactive,inactive,,,inactive,inactive,18.7 µM (active),11.8 µM (active),,18.7 µM (active)
CC(C)(C)COc1ccc(-n2cc(C(=O)O)cn2)cc1C#N,inactive,inactive,,,,,inactive,inactive,inactive,inactive
CC1(C)CCC2=C(O1)c1ccccc1C(=O)C2=O,16.3 µM (active) and inactive,inactive,,,,,16.6 µM (active),4.69 µM (active),20.9 µM (active),20.9 µM (active)
CC(C)(C(=O)NCC(F)(F)C(F)(F)F)C(=O)N[C@@H]1C(=O)Nc2ccccc2-c2ccccc21,inactive,inactive,,,,,20.9 µM (active),18.7 µM (active),inactive,inactive
CCn1c(C(=O)N(C2CC2)C2CC2)cc2c3c(ncn3C)c(Nc3cc(C)n(C)n3)nc21,inactive,inactive,inactive,,inactive,,,inactive,,
COc1cc(N2CCC(N3CCN(C)CC3)CC2)ccc1Nc1ncnc(Nc2ccccc2S(=O)(=O)C(C)C)n1,inactive,inactive,inactive,,,inactive,,,,
O=C(Nc1c(Cl)cncc1Cl)c1ccc(OC(F)F)c(OCC2CC2)c1,inactive,inactive,,,,,26.4 µM (active),inactive,inactive,inactive
CC(C)[C@H](CO)Nc1nc(Nc2ccc(C(=O)O)c(Cl)c2)c2ncn(C(C)C)c2n1,inactive,inactive,inactive,,inactive,,1.48 µM (active),,,
Cc1c(NC(=O)c2ccc(C(C)(C)C)cc2)cccc1-c1cn(C)c(=O)c(Nc2ccc(C(=O)N3CCOCC3)cc2)n1,inactive,inactive,5.88 µM (active),,inactive,,23.5 µM (active),,18.7 µM (active),23.5 µM (active)
CCNc1cc(NC2CCC(O)CC2)nc(Nc2ccc3c(ccn3Cc3ccccc3)c2)n1 (stereo not given),inactive,inactive,,,,,18.7 µM (active),,18.7 µM (active),26.4 µM (active)
COc1cc(Nc2ncc(F)c(Nc3ccc4c(n3)NC(=O)C(C)(C)O4)n2)cc(OC)c1OC,inactive,inactive,inactive,,inactive,inactive,1.18 µM (active),inactive,,
c1ccc2c(Cc3c[nH]c4ccccc34)c[nH]c2c1,inactive,inactive,,,,,0.935 µM (active),8.33 µM (active),1.48 µM (active),20.9 µM (active)
Nc1ncnc2ccccc12,inactive,inactive,,,,,,,,inactive
CN(C)CCC(c1ccccc1)c1ccccn1 (stereo not given),inactive,inactive,inactive,,inactive,,,,,
O=C(Nc1ccccc1-c1cn2c(CN3CCNCC3)csc2n1)c1cnc2ccccc2n1,inactive,inactive,,inactive,inactive,,4.69 µM (active),,20.9 µM (active),9.35 µM (active)
